In PubChem BioAssay AID485270 (The Scripps Research Institute Molecular Screening Center, 2010) one finds inhibition data, which are given here for 85 molecules.

Several values for one entry are separate records, joined by “and”; a condition that tells them apart may be missing. Identical values can stand only once. About 5,800 (1.8%) of roughly 330,000 compounds were called active. Rule as the data show it: active = inhibition mostly above about 38% (no sharp cut-off); inactive = mostly below about 40%. The sample as a whole holds a higher share of actives than the screen did. Some structures have more than one record in an assay (separate samples or runs), and their calls can disagree.

Chain of Orexin/Hypocretin receptor type 1 (Homo sapiens) (O43613 whole entry, looked up): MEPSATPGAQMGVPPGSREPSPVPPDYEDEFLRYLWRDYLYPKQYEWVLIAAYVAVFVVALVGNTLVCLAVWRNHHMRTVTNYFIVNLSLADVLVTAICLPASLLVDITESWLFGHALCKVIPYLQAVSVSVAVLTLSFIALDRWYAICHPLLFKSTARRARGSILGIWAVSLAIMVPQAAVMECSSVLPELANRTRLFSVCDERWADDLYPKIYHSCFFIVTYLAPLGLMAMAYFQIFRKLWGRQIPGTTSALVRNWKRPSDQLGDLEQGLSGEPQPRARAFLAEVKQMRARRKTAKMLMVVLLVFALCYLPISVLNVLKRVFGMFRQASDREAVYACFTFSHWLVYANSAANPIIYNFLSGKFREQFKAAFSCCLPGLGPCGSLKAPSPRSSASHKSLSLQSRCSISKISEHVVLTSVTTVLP

This assay has as its target Orexin/Hypocretin receptor type 1 (Homo sapiens) (UniProt O43613). Briefly: blocks the human orexin 1 receptor (AID 485270).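 Also: 0% = agonist challenge alone and 100% = reference antagonist.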 The conditions noted are these: OX1R-expressing cells, FRET antagonist read-out; at 6.6 µM; stronger effect = higher value.
A word on the inhibition: it is the change of the read-out against control, counted positive when it falls. With `COC(=O)c1cccc(NC(=O)c2cccc(N3C(=O)CCC3=O)c2)c1`, the inhibition is 4.2% (inactive).
With `Cc1cc(C(=O)OCC(=O)N2C(C)CCCC2C)c2ccccc2n1` (stereo not given), the inhibition is 10.9% (inactive).
Regarding `CCOc1ccccc1NC(=O)c1cccnc1`, the inhibition is 13% (inactive).
The result for `C=CCn1c(SCc2cc(C(=O)OC)c(C)o2)nnc1-c1ccncc1` reads 18.3% (inactive); that for `O=C(c1cnccn1)N1CCN(S(=O)(=O)c2cccc(Cl)c2)CC1`, 4.72% (inactive); that for `O=C(CNC(=O)c1n[nH]c2ccccc12)Nc1cc(Cl)ccc1Cl`, 11.3% (inactive).
Consider `Cc1csc2nc(COC(=O)c3cccc(N(C)C)c3)cc(=O)n12`, for which the inhibition is 13.4% (inactive).
The result for `COc1ccc(C(=O)COC(=O)C(O)c2ccccc2)c(OC)c1` (stereo not given) reads 3.45% (inactive); that for `Cc1noc(C)c1S(=O)(=O)N(CC(=O)NCc1ccc(Cl)cc1)c1ccc2c(c1)OCO2`, 80.7% (active); that for `O=C(OCCN1C(=O)c2ccccc2C1=O)[C@@H]1CC(O)CN1S(=O)(=O)c1ccccc1[N+](=O)[O-]` (stereo not given in full), 7.02% (inactive).
To `c1ccc(-c2nnc(SCc3nc4ccccc4[nH]3)o2)cc1` belongs 16.7% (inactive); to `CCN(c1ccccc1)S(=O)(=O)c1ccc(C(=O)Nc2ccccc2OC)cc1`, 14% (inactive).
Turning to `Cc1cc(CO)nn1-c1ccc([N+](=O)[O-])cc1`, the inhibition was 46.5% (inactive).
To `COc1cccc(CNS(=O)(=O)c2ccc3c(c2)CC(C)N3C(C)=O)c1` (stereo not given) belongs 19.3% (inactive); to `COc1ccc(-c2noc(CCC(=O)N3CCN(c4cccc(C)c4)CC3)n2)cc1`, 7.06% (inactive); to `Cc1ccc(S(=O)(=O)N(CC(=O)N2CCc3ccccc3C2)c2cccc(Cl)c2)cc1`, 40% (inactive).
To `CC(C)CC[n+]1ccn(C2=C([O-])c3ccccc3C(=O)/C2=N\S(=O)(=O)c2ccccc2)c1` belongs 79.9% (active); to `CC(=O)Nc1ccc(S(=O)(=O)Nc2ccc(N3CCCCC3)cc2)cc1`, 16.6% (inactive).
To `COc1ccc(C)cc1S(=O)(=O)N1CCN(S(=O)(=O)c2cc(C(=O)O)ccc2C)CC1` belongs 26.6% (inactive); to `Cc1ccc(S(=O)(=O)N2CCCC(C(=O)N3CCN(C)CC3)C2)cc1` (stereo not given), 16.7% (inactive).
On to `Cc1ccc(S(=O)(=O)N2C3C=CC(C3)C2C(=O)O)cc1` (stereo not given), for which the inhibition was 7.96% (inactive).
The result for `CCn1c(C)nc2c1C(=O)c1ccccc1C2=O` reads 99.7% (active); that for `Cc1cc(N2CCCC2)ccc1NC(=O)COc1ccc(Cl)cc1`, 8.39% (inactive); that for `COCCCNC(=O)CC1C[C@H](C(=O)N2CCCCC2)[C@@]2(CCc3ccccc3)c3[nH]c4ccccc4c3CCN2C1=O` (stereo not given in full), 2.77% (inactive).
As to `Cc1ccc(CNC(=O)Cn2cnc3c(NCc4ccccc4)ncnc32)o1`, the inhibition was 13.2% (inactive).
To `O=C(NCCC(=O)N1O[C@@H]2C=C[C@H]1C2)OCC1c2ccccc2-c2ccccc21` belongs 7.51% (inactive); to `Cc1ccc(C)c(N2CCN(S(=O)(=O)c3c(C)[nH]c(C)c3C(=O)N3CCCC3)CC2)c1`, 5.67% (inactive).
As to `COc1ccccc1NC(=O)COC(=O)CNC(=O)C1CCCCC1`, the inhibition was 5.3% (inactive).
Turning to `COc1ccc(-c2csc(-c3cccs3)n2)cc1OC`, the inhibition was 11.9% (inactive).
To `Cc1cccc(C)c1NC(=O)CCS(=O)(=O)c1cccc2nsnc12` belongs 70.3% (active).
The result for `Cc1ccc2c(c1)C1C[N+](C)(CC(=O)c3ccccc3)CCC1N2C(=O)c1ccccc1Cl` (stereo not given) reads 7.24% (inactive); that for `Cc1cccc(OP(=O)(Nc2c(C)n(C)n(-c3ccccc3)c2=O)Oc2cccc(C)c2)c1`, 61.5% (active); that for `Cc1ccc(C)c(NC(=O)CN(C)C(=O)COc2ccc3ccccc3c2)c1`, 19.9% (inactive).
Consider `O=C(Nc1nnc(C2=COCCO2)o1)c1ccc([N+](=O)[O-])s1`, for which the inhibition was 88.5% (active).
Consider `Cc1cc[n+](-c2[nH]c(=O)sc2/C=N/NC(=O)c2ccccc2[O-])cc1C`, for which the inhibition is 67.1% (active).
`C[C@H](NC(=O)c1ccccc1Cl)C(=O)OCC(=O)N1CCN(c2ccccc2)CC1`: the inhibition is 3.17% (inactive).
The result for `O=C(COC(=O)c1n[nH]c2ccccc12)Nc1ccccc1Br` reads 19.4% (inactive); that for `CC(=O)c1ccc(-c2nnc(CCC(=O)N(C)Cc3cnc4ccccn34)o2)s1`, 40.1% (active); that for `O=C(CSc1nc2ccccc2c(=O)n1-c1ccccc1F)N1CCOCC1`, 16.2% (inactive).
The result for `CCn1c(O)c(N=NC(=O)c2cccc(S(=O)(=O)N3CCCCC3)c2)c2ccccc21` reads 11% (inactive).
With `N#C/C(=C1/CCCN1)c1ccccn1`, the inhibition was 5.71% (inactive).
The result for `O=C(Cc1c(F)cccc1Cl)Nc1ccc(-n2cnnn2)cc1` reads 3.25% (inactive); that for `Cc1cccc(NC(=O)c2ccc(S(=O)(=O)N(C)c3ccccc3)cc2)n1`, 9.18% (inactive); that for `CC1CCCCC1NC(=O)CCS(=O)(=O)c1cccc2nonc12` (stereo not given), 57.3% (active).
The result for `Cc1ccc(-c2noc(CSc3nnnn3-c3ccccc3)n2)cc1` reads 5.93% (inactive); that for `O=C(C[C@H]1C/C=C\C[C@@H](NC(=O)OCC2c3ccccc3-c3ccccc32)C(=O)O[C@@H](c2ccccc2)CNC1=O)N[C@H](CO)Cc1ccccc1`, 6.4% (inactive).
With `CCCCOC(=O)CCCc1ccc([N+](=O)[O-])cc1[N+](=O)[O-]`, the inhibition is 18.3% (inactive).
`O=[N+]([O-])c1c(NCCO)cc(Sc2nc3ccccc3s2)c2nonc12`: the inhibition was 90.3% (active).
To `CCN(CC)S(=O)(=O)c1ccc(N2CCCC2)c(NC(=O)c2ccc([N+](=O)[O-])o2)c1` belongs 25.5% (inactive); to `O=C1CCC[C@@H]2CC(N3CCCCC3)C[C@@H]3CCN1[C@H]23` (stereo not given in full), 5.93% (inactive); to `CCN1/C(=C\c2ccc3ccccc3[n+]2CC)Sc2cc(C)ccc21`, 69.9% (active).
The result for `O=C(COC(=O)c1ccc(F)cc1)NCC1COc2ccccc2O1` (stereo not given) reads 6.76% (inactive).
In the case of `O=C(COC(=O)c1ccc([N+](=O)[O-])o1)NC12CC3CC(CC(C3)C1)C2`, the inhibition was 23.2% (inactive).
Turning to `CCn1c(SCC(=O)c2ccc(Cl)s2)nnc1-c1cccs1`, the inhibition was 26.9% (inactive).
The result for `O=C(OCC(=O)N1CCN(c2ccccc2)CC1)c1ccc([N+](=O)[O-])s1` reads 42.6% (active); that for `O=C(N[C@@H]1C/C=C\C[C@@H](CC(=O)N(CCO)Cc2ccccc2)C(=O)N[C@H](Cc2ccccc2)COC1=O)OCC1c2ccccc2-c2ccccc21`, 9.35% (inactive); that for `Cc1ccc(NC(=O)C2CCCN2S(=O)(=O)c2cccc3cccnc23)c(C)c1` (stereo not given), 21.6% (inactive).
To `CCOC(=O)C1CCN(CC(=O)Nc2ccc(OC)c(S(=O)(=O)N3CCCCC3)c2)CC1` belongs 7.12% (inactive); to `CC(OC(=O)c1cc2ccccc2[nH]1)C(=O)N(C)c1ccccc1` (stereo not given), 5.48% (inactive).
The result for `O=C(Cn1c[n+](CC(=O)c2ccc([N+](=O)[O-])cc2)cn1)c1ccc([N+](=O)[O-])cc1` reads 41% (active) and 49.5% (inactive).
For the molecule `COc1ccc(N(C)S(=O)(=O)c2ccc3c(c2)CC(C)N3C(=O)C2CC2)c(OC)c1` (stereo not given), the inhibition was 13.5% (inactive).
In the case of `COC(=O)c1ccc(NC(=O)c2ccccc2NS(=O)(=O)c2ccccc2)cc1`, the inhibition is 27% (inactive).
To `COc1ccc(CNC(=O)COC(=O)c2sccc2C)cc1OC` belongs 3.49% (inactive); to `Cc1ccc(S(=O)(=O)N2CCN(CC(=O)N/N=C/c3cc([N+](=O)[O-])ccc3Cl)CC2)cc1`, 19.3% (inactive).
To `CC1CCCCC1NC(=O)C1CCCN1S(=O)(=O)c1cccc2nsnc12` (stereo not given) belongs 73.9% (active).
On to `Cc1ccc(S(=O)(=O)N/N=C\c2cc3c(cc2[N+](=O)[O-])OCO3)cc1`, for which the inhibition is 29.4% (inactive).
To `O=C(CCCNS(=O)(=O)c1cccc2nsnc12)NCCN1CCN(c2ccccc2F)CC1` belongs 26.2% (inactive); to `O=C(CN1C(=O)NC2(CCCCCC2)C1=O)Nc1ccc([N+](=O)[O-])cc1`, 11.2% (inactive); to `O=C(N/N=C/c1ccc([N+](=O)[O-])o1)c1cccc(S(=O)(=O)N2CCOCC2)c1`, 44.6% (active).
The result for `Cc1c(NC(=S)Nc2ccccc2)c(=O)n(-c2ccccc2)n1C` reads 6.12% (inactive).
For `Cn1cccc1C(=O)OCC(=O)NCCc1ccccc1`, the inhibition was 5.82% (inactive).
To `Cc1ccsc1C(=O)OCC(=O)NCCc1ccccc1` belongs 1.76% (inactive); to `Cc1cccc([C@H]2[C@@H]3C=CC[C@@H](C)[C@@H]3C(=O)N2Cc2ccccc2)c1`, 23.4% (inactive); to `CCOC(=O)CSc1nnc(-c2ccc([N+](=O)[O-])cc2)o1`, 58.6% (active).
To `Cc1c(/C=N/N2C(=O)C3C4C=CC(C4)C3C2=O)c2ccccc2n1C` (stereo not given) belongs 1.17% (inactive); to `COc1ccc(-n2c(SCC(=O)Nc3ccc4c(c3)OCO4)nnc2C(C)N2CCCCC2)cc1` (stereo not given), 7.85% (inactive); to `COc1cc(SC)ccc1C(=O)NNC(=O)C1COc2ccccc2O1` (stereo not given), 9.65% (inactive).
With `CC1CCN(C(=O)COC(=O)c2cc(=O)[nH]c3ccccc23)CC1`, the inhibition is 3.71% (inactive).
`COc1ccc(C(=O)O/N=C(\N)c2ccccn2)cc1[N+](=O)[O-]`: the inhibition was 28.6% (active).
The result for `CCCN=C1N(C)C[C@@H]2[C@@H]3C(=O)N(Cc4ccccc4)C(=O)[C@@H]3[C@](C)(C(=O)OC)N12` reads 3.52% (inactive); that for `COc1ccc(-c2sc3ccccc3c2-c2ccc(OCCN3CCOCC3)cc2)cc1`, -1.97% (inactive).
To `COc1ccc([N+](=O)[O-])cc1NC(=O)CCc1ccccc1` belongs 28.9% (inactive); to `COc1cccc(C(=O)OCC(=O)c2[nH]c(C)c(C(C)=O)c2C)c1`, 12.8% (inactive); to `O=C1c2ccccc2C(=O)c2c1cccc2N1CCN(Cc2ccccc2)CC1`, 14.2% (inactive).
To `COc1ccc(C)cc1NC(=O)CCS(=O)(=O)c1cccc2nonc12` belongs 48.1% (inactive).
